This excerpt belongs to a sample that is enriched for hits.
Sa growth inh – S. aureus growth inhibition; S. aureus RN4220 growth, OD600, 20 h, 42 °C; stronger effect = lower value; relative growth, % (concentration not given with the values); hit rate 0.53% among 170,000;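 active means relative growth at most 50% at the other temperature and 20+ points below 30 °C, or under 10% at both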
Sa helicase inh – blocks Staphylococcus aureus DNA helicase | purified S. aureus helicase, fluorescence unwinding assay | inhibition, % (concentration not given with the values) | AID 485395 | hit rate 0.05% among 120,000; in the data active means inhibition above about 25%, passing the limit was not always enough;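 further: 0% = mean of negative control wells and 100% = mean of positive control wells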
* hit, by the source's call.

For N#Cc1c(NC(=O)C(F)(F)F)sc2c1CCCC2 the results were Sa growth inh -1.0* and Sa helicase inh 4.
Screening FC(F)(F)c1ccc2nc(SCc3ccc(Br)cc3)[nH]c2c1 returned Sa growth inh 6.8*.
Screening Cc1c(CN(C)C)c2c(n1C)C(=O)c1ccc(Br)cc1-2 returned Sa growth inh 87 and Sa helicase inh 64*.
Screening Cc1ccc(NC(=O)Nc2ccc(N(C)C)cc2)cc1 returned Sa growth inh 82 and Sa helicase inh 1.
`O=C1C=CC(=O)N1CCc1ccccc1` gave Sa growth inh 19 and Sa helicase inh 17.
Screening C=CCN(CC=C)S(=O)(=O)c1ccc(C(=O)N=c2sc3ccccc3n2CC)cc1 returned Sa helicase inh 20.
Screening COC(=O)c1c(C)[nH]c(C(=O)CN(C)CC(=O)Nc2c(C)cc(C)cc2C)c1C returned Sa growth inh 117 and Sa helicase inh 30*.
For CCOC(=O)c1oc2ccccc2c1CO the results were Sa growth inh -0.7* and Sa helicase inh 10.
Screening Cc1ccc(NC(=O)c2ccn(C(=O)Nc3cccc(Cl)c3)n2)cc1 returned Sa growth inh 45* and Sa helicase inh 17.
For Cc1cc(C(=O)CSc2nnc(C(F)(F)F)n2C)c(C)n1C1CC1 the results were Sa growth inh 94 and Sa helicase inh -9.
`Cc1cc(C)n(-c2ncc(S(=O)(=O)C(C)(C)C)c(N)n2)n1` gave Sa growth inh 94 and Sa helicase inh 2.
COc1cccc2sc(Nc3sc4c(c3C(N)=O)CCCC4)nc12 was read as Sa growth inh 1.1* and Sa helicase inh -2.
Screening O=C(Nc1nnc(C2=COCCO2)o1)c1cccc2ccccc12 returned Sa growth inh 92 and Sa helicase inh 7.
For Cc1cccc(Nc2cc(=O)[nH]c(=O)[nH]2)c1 the results were Sa growth inh 69 and Sa helicase inh -7.
`CN(Cn1nc2sc3ccccc3n2c1=S)C1CCCCC1` gave Sa growth inh 54 and Sa helicase inh -13.
Cn1c(=O)cc(OCCCC(=O)NCC2(c3ccccc3)CCCC2)c2ccccc21 was read as Sa growth inh 92 and Sa helicase inh 18.
For Cc1cc(C)cc(Nc2nc3cc(Cl)c(Cl)cc3nc2-n2nc(C)cc2C)c1 the results were Sa growth inh 104.
`O=C1CCCC2=C1C(c1ccc3c(c1)OCO3)c1c(ccc3ncccc13)N2` (centres undefined) gave Sa growth inh 97 and Sa helicase inh 11.
`CS(=O)(=O)NCc1ccccc1Cl` gave Sa growth inh 105 and Sa helicase inh 22.
`Cc1onc(-c2c(F)cccc2Cl)c1C(=O)NC1CCSC1=O` (centres undefined) gave Sa helicase inh 5.
For Oc1c(C(c2ccc(C(F)(F)F)cc2)N2CCCC2)ccc2cccnc12 (centres undefined) the results were Sa growth inh 1.1* and Sa helicase inh -13.
For N#Cc1ccc(CSc2nc3ccc(Cl)cc3[nH]2)cc1 the results were Sa growth inh 65 and Sa helicase inh 6.
For CC1CCCCC1N(C)C1CCN(CCCNC(=O)/C=C/c2cccc(C(F)(F)F)c2)CC1 (centres undefined) the results were Sa growth inh 100 and Sa helicase inh 18.
Screening COc1cccc(OC)c1C(=O)N[C@@H]1C(=O)N2[C@@H]1SC(C)(C)[C@@H]2C(=O)O returned Sa growth inh -0.7*.
Screening O=C(/C=C/C=C/c1ccccc1)c1ccncc1 returned Sa growth inh 1.0* and Sa helicase inh 0.
Screening O=C(COC(=O)C1(c2ccccc2)CC1)Nc1nnc(-c2ccccc2)o1 returned Sa growth inh -0.5* and Sa helicase inh 13.
For Cc1n[nH]c(=S)n1CC(=O)n1c2c(c3ccccc31)CCCC2 the results were Sa growth inh 107 and Sa helicase inh -1.
CC(C)(O)C1Cc2cc(/C=C/C(=O)O)c(O)cc2O1 (centres undefined) was read as Sa growth inh 65 and Sa helicase inh 6.
`O=C(Nc1ccc(OC(F)(F)F)cc1)Oc1ccccc1N1CCOCC1` gave Sa growth inh 3.7*.
COCCNCC1C(Oc2ccc(Cl)cc2)C(=O)N1c1ccc(C)cc1 (centres undefined) was read as Sa growth inh 100 and Sa helicase inh -2.
COc1ccc2c(c1)s/c(=N\NC(=S)NC(=O)CN1C(=O)CCC1=O)n2C was read as Sa growth inh 0.5* and Sa helicase inh 4.
For Cc1cccc(NC(=O)c2nc(S(C)(=O)=O)ncc2Cl)c1 the results were Sa growth inh 1.0*.
For CN(Cc1ccc(Cl)s1)Cn1cnnc1C#N the results were Sa growth inh 83 and Sa helicase inh -14.
`COC(=O)CCS(=O)(=O)c1nc(-c2cccs2)cc(C(F)(F)F)n1` gave Sa growth inh 1.4* and Sa helicase inh 7.
Screening COc1cc(C2Nc3c(C)cc(C)cc3-c3cc(C)nn32)cc(OC)c1O (centres undefined) returned Sa growth inh 105.
For COc1ccc(NC(=O)COC(=O)Cc2cccc(C(F)(F)F)c2)cc1 the results were Sa growth inh 115 and Sa helicase inh 0.
CSc1nc(N)c(C(=O)Nc2ccc(N(C)C)cc2)s1 was read as Sa growth inh 81 and Sa helicase inh -2.
`Cc1nn(-c2ccccc2)c(C)c1CN(C)Cn1c(=O)oc2ccccc21` gave Sa growth inh 94 and Sa helicase inh 1.
O=C(Nc1cccc(F)c1)NC1CCCC1 was read as Sa growth inh 84 and Sa helicase inh 6.
CC(C)S(=O)(=O)c1oc(-c2cccs2)nc1S(=O)(=O)c1ccc(F)cc1 was read as Sa growth inh 85.
CCOC(=O)c1cn(CC)c2cc(N3CCCC3)c(F)cc2c1=O was read as Sa growth inh 89 and Sa helicase inh 13.
`c1ccc(-c2ccc(Oc3cnccn3)cc2)cc1` gave Sa growth inh 99 and Sa helicase inh -2.
NC(=O)c1ccc(-c2cccc(C(F)(F)F)c2)o1 was read as Sa growth inh 95 and Sa helicase inh 8.
Screening CCS(=O)(=O)C1=NN2C(=N)/C(=C\c3ccc(-c4ccccc4)o3)C(=O)N=C2S1 returned Sa growth inh 44* and Sa helicase inh -54.
For COc1ccc(/C=N/n2ncc3ccccc32)cc1 the results were Sa growth inh 27* and Sa helicase inh 14.
`CN1C(=O)S/C(=C/c2ccc(-c3ccc(C(=O)O)c(Cl)c3)o2)C1=O` gave Sa growth inh 58 and Sa helicase inh 12.
`CN(c1ccccc1)S(=O)(=O)c1ccc(C(=O)Nc2nnc(C(F)(F)F)o2)cc1` gave Sa growth inh 3.2* and Sa helicase inh 11.
For NNC(=O)c1ccc(Oc2ccc(C(=O)NN)cc2)cc1 the results were Sa growth inh 69 and Sa helicase inh -8.
Screening O=S(=O)(NCc1ccc(-c2cccs2)cc1)c1ccc(N2CCOCC2)nc1 returned Sa growth inh 108.
For COc1ccc(NC(C)=S)cc1OC the results were Sa growth inh 95 and Sa helicase inh -10.
Screening O=C(OCCn1ccnc1)c1ccc(-c2ccccc2)cc1 returned Sa growth inh 3.0* and Sa helicase inh 9.
CN(C)c1c[nH]c(=O)[nH]c1=O was read as Sa growth inh 96 and Sa helicase inh 5.
Screening Cc1nc2c(C(=O)NCCc3ccc(Cl)cc3)c[nH]n2c(=O)c1Cc1ccc(Cl)cc1 returned Sa growth inh 1.2*.
Screening O=C(COC(=O)c1cc2ccccc2cc1O)NC1CC1 returned Sa growth inh 105 and Sa helicase inh 4.
`CCCCCc1ccc(-c2ccc(C#N)cc2)nc1` gave Sa growth inh 82 and Sa helicase inh -7.
For CCNc1cc(N2CCOCC2)c2noc3c2c1C(=O)c1ccccc1-3 the results were Sa growth inh 101 and Sa helicase inh -120.

High-throughput results from PubChem BioAssay.
